# Source: the supplement of paper PMC10849652
# Targets with a hit are over-represented here; the source holds about 8,800 in all. About 0.5% of all pairs of compound and target were hits. Unmarked numbers belong to inactive results.
# Tests used:
# Assay in all cases: log2 fold change, soluble protein after heating vs DMSO (PISA); higher = thermal stabilisation; K562 lysate, 10 uM; active = over 0.2 and 3.5 SD of the protein, either way, in both replicates (recomputed)
# alvocidib = compound: CN1CC[C@H](c2c(O)cc(O)c3c(=O)cc(-c4ccccc4Cl)oc23)[C@H](O)C1 [alvocidib]
# Procedure, shortened: (§1)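 The values are log-two fold changes in thermal stability compared with solvent controls and come from duplicates. They were obtained by TMTpro 16plex LC-MS/MS, with channel sums equalised, on the supernatant after 21,000xg for 90 min. That supernatant came from crude K562 extract at 1 mg/mL protein treated with 10 μM compound for 30 min, heated for 3 min across 48°C-58°C, pooled and brought to 0.5% NP-40 at 4°C.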
# Tubastatin A = compound: CN1CCc2c(c3ccccc3n2Cc2ccc(C(=O)NO)cc2)C1 [Tubastatin A]
# Procedure, shortened: as §1
# [1] = compound: CNC(=O)C1=CC=CC=C1NC2=NC(=NC=C2Cl)NC3=C(C=C(C=C3)N4CCOCC4)OC
# Procedure, shortened: as §1
# defactinib = compound: CNC(=O)c1ccc(Nc2ncc(C(F)(F)F)c(NCc3nccnc3N(C)S(C)(=O)=O)n2)cc1 [defactinib]
# Procedure, shortened: as §1
# [2] = compound: CNc1nc(-c2ccc3c(N)n[nH]c3c2)cc(N2C[C@@H](C(=O)NC3CCCCC3)CC[C@H]2C)n1
# Procedure, shortened: as §1
# encorafenib = compound: COC(=O)N[C@@H](C)CNc1nccc(-c2cn(C(C)C)nc2-c2cc(Cl)cc(NS(C)(=O)=O)c2F)n1 [encorafenib]
# Procedure, shortened: as §1
# [3] = compound: COC(=O)[C@H](CCSC)NC(=O)C1=C(C=C(C=C1)NC[C@H](CS)N)C2=CC=CC=C2
# Procedure, shortened: as §1
# alisertib = compound: COc1cc(Nc2ncc3c(n2)-c2ccc(Cl)cc2C(c2c(F)cccc2OC)=NC3)ccc1C(=O)O [alisertib]
# Procedure, shortened: as §1
# [4] = compound: COc1cc2nc(-c3cc(F)ccc3O)nc(N[C@@H]3CNC[C@H]3C(C)(C)O)c2cc1OC
# Procedure, shortened: as §1
# gefitinib = compound: COc1cc2ncnc(Nc3ccc(F)c(Cl)c3)c2cc1OCCCN1CCOCC1 [gefitinib]
# Procedure, shortened: as §1
# lapatinib = compound: CS(=O)(=O)CCNCc1ccc(-c2ccc3ncnc(Nc4ccc(OCc5cccc(F)c5)c(Cl)c4)c3c2)o1 [lapatinib]
# Procedure, shortened: as §1
# pictilisib = compound: CS(=O)(=O)N1CCN(Cc2cc3nc(-c4cccc5[nH]ncc45)nc(N4CCOCC4)c3s2)CC1 [pictilisib]
# Procedure, shortened: as §1
# crizotinib = compound: C[C@@H](Oc1cc(-c2cnn(C3CCNCC3)c2)cnc1N)c1c(Cl)ccc(F)c1Cl [crizotinib]
# Procedure, shortened: as §1
# [5] = compound: C[C@H](C1=CC=C(C=C1)C(=O)NC2=C3C=CNC3=NC=C2)N
# Procedure, shortened: as §1
# duvelisib = compound: C[C@H](Nc1ncnc2nc[nH]c12)c1cc2cccc(Cl)c2c(=O)n1-c1ccccc1 [duvelisib]
# Procedure, shortened: as §1
# gandotinib = compound: Cc1cc(Nc2cc(CN3CCOCC3)c3nc(C)c(Cc4ccc(Cl)cc4F)n3n2)n[nH]1 [gandotinib]
# Procedure, shortened: as §1
# tozasertib = compound: Cc1cc(Nc2cc(N3CCN(C)CC3)nc(Sc3ccc(NC(=O)C4CC4)cc3)n2)n[nH]1 [tozasertib]
# Procedure, shortened: as §1
# doramapimod = compound: Cc1ccc(-n2nc(C(C)(C)C)cc2NC(=O)Nc2ccc(OCCN3CCOCC3)c3ccccc23)cc1 [doramapimod]
# Procedure, shortened: as §1
# bafetinib = compound: Cc1ccc(NC(=O)c2ccc(CN3CC[C@H](N(C)C)C3)c(C(F)(F)F)c2)cc1Nc1nccc(-c2cncnc2)n1 [bafetinib]
# Procedure, shortened: as §1
# [6] = compound: Cc1cccc(CC(=O)N2CCc3c2ccc(-c2cn(C)c4ncnc(N)c24)c3F)n1
# Procedure, shortened: as §1
# Sequence of UniProt P60673 (P60673 whole entry, looked up): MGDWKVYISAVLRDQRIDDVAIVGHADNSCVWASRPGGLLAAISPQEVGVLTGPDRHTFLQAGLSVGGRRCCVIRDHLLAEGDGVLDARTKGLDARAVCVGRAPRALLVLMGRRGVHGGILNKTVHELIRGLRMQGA
# Sequence of UniProt A8CG34 (A8CG34 whole entry, looked up): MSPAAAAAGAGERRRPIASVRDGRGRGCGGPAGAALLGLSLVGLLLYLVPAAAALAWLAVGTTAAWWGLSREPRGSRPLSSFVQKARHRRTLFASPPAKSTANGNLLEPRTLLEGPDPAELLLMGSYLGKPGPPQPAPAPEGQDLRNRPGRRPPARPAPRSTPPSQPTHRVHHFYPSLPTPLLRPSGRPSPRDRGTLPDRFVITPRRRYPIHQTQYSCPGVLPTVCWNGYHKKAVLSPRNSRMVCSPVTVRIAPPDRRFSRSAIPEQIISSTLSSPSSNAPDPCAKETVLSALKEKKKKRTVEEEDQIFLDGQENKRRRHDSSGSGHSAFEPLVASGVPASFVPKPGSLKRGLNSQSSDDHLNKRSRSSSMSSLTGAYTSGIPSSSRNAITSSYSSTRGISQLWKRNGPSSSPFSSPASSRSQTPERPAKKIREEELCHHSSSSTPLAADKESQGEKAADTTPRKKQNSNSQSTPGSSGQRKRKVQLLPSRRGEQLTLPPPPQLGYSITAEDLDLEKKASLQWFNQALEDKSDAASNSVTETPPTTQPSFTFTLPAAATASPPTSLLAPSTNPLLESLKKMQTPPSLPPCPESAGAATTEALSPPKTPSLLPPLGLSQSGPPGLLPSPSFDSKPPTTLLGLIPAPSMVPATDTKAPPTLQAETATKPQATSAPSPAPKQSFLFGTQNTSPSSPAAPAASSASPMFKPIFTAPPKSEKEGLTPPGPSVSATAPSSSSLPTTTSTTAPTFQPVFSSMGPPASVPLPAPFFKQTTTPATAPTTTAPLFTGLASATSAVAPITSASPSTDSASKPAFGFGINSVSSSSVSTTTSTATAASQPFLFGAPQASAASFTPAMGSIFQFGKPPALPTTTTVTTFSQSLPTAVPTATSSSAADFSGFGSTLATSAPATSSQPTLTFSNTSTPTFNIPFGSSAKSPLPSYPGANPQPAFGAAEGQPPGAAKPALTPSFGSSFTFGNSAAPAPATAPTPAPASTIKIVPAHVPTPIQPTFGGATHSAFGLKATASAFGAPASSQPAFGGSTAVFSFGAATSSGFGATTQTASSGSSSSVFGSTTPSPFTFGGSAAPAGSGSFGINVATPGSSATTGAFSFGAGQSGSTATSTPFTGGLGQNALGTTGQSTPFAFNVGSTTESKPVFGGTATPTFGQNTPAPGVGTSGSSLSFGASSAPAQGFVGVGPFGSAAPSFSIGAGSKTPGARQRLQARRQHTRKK
# Sequence of UniProt O94880 (O94880 whole entry, looked up): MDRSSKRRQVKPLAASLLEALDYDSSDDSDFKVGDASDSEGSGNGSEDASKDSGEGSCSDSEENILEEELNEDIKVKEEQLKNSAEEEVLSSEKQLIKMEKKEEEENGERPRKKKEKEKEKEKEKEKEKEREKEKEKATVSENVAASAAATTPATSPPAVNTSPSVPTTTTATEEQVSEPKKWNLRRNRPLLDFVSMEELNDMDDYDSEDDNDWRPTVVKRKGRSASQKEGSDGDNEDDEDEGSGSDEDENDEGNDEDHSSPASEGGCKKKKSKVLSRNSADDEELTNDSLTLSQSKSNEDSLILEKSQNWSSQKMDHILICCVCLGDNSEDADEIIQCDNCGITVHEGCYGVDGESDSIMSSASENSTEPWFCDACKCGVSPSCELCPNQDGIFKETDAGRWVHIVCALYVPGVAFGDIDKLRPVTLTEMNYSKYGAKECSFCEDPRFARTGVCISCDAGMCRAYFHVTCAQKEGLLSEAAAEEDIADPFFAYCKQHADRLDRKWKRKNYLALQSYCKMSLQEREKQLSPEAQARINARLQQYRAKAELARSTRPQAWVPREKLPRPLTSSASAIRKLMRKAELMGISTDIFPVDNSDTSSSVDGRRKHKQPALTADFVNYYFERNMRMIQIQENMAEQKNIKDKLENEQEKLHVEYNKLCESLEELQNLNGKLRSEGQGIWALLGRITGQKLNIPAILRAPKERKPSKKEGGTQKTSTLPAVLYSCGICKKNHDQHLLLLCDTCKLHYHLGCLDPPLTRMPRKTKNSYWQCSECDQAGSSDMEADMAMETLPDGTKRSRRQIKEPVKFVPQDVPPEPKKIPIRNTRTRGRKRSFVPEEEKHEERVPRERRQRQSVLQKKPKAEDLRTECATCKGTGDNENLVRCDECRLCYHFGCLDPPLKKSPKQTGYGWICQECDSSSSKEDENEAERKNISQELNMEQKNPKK
# Sequence of UniProt Q9BRQ0 (Q9BRQ0 whole entry, looked up): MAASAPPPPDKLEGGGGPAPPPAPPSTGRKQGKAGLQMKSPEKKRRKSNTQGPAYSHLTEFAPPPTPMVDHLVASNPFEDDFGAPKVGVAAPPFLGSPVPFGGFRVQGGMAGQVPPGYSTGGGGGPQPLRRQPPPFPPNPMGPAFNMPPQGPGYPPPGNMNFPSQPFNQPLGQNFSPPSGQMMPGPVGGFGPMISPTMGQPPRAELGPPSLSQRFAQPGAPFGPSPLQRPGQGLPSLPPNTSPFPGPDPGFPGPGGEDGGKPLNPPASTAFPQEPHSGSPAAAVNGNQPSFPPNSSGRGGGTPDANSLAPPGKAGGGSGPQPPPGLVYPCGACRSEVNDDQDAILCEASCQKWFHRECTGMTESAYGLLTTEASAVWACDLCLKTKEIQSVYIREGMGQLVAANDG
# Sequence of UniProt Q9Y6I8 (Q9Y6I8 whole entry, looked up): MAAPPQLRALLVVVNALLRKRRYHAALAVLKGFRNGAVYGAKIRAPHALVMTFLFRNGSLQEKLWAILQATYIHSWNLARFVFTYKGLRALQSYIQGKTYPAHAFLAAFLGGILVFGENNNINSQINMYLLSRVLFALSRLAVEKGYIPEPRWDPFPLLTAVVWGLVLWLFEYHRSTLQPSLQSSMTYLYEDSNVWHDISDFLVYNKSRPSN
# Sequence of UniProt P45877 (P45877 whole entry, looked up): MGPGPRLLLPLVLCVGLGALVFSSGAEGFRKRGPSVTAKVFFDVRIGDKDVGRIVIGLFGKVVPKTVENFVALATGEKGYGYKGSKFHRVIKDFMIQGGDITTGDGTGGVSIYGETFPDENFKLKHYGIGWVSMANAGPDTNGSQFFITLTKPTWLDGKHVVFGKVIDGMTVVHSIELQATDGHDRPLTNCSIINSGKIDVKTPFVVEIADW
# Sequence of UniProt Q16378 (Q16378 whole entry, looked up): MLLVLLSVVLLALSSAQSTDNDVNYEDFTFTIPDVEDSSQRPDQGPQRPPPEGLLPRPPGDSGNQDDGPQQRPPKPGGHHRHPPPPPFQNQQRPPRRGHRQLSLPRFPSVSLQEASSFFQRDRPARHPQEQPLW
# Sequence of UniProt O43663 (O43663 whole entry, looked up): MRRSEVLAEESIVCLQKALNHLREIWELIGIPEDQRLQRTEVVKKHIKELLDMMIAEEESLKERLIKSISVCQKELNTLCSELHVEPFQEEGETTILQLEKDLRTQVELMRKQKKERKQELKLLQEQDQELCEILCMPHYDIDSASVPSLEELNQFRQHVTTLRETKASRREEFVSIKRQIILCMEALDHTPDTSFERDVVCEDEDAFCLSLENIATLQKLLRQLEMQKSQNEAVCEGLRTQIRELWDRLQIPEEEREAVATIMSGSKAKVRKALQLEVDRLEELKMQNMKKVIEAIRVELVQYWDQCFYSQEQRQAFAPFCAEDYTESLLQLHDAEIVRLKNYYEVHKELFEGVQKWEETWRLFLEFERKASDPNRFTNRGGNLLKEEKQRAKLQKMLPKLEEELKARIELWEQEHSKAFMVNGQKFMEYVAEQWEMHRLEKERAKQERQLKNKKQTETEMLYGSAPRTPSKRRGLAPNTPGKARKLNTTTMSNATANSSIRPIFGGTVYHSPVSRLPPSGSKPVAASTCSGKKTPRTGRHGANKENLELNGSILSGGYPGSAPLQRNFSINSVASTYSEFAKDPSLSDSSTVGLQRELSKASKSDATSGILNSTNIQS
# Sequence of UniProt O75928 (O75928 whole entry, looked up): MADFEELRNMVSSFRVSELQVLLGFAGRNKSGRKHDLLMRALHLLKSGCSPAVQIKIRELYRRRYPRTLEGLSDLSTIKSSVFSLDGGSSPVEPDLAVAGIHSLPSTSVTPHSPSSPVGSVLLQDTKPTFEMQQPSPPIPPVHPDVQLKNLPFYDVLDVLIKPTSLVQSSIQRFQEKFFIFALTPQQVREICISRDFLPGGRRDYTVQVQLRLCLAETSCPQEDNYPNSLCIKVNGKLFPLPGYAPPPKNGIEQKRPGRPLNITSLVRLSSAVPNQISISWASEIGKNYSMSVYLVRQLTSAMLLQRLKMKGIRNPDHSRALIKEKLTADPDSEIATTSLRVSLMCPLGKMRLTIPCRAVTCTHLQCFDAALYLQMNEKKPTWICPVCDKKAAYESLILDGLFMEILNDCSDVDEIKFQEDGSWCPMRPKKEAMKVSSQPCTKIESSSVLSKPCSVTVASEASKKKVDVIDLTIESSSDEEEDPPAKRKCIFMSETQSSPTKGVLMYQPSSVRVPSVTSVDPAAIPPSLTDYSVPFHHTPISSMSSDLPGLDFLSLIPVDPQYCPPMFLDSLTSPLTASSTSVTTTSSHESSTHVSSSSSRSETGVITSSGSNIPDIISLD
# Sequence of UniProt P06454 (P06454 whole entry, looked up): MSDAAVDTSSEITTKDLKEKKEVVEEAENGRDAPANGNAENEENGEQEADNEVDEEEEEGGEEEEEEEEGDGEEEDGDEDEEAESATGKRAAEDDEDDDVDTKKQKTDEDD
Target,log2 fold change (alvocidib),log2 fold change (Tubastatin A),log2 fold change [1],log2 fold change (defactinib),log2 fold change [2],log2 fold change (encorafenib),log2 fold change [3],log2 fold change (alisertib),log2 fold change [4],log2 fold change (gefitinib),log2 fold change (lapatinib),log2 fold change (pictilisib),log2 fold change (crizotinib),log2 fold change [5],log2 fold change (duvelisib),log2 fold change (gandotinib),log2 fold change (tozasertib),log2 fold change (doramapimod),log2 fold change (bafetinib),log2 fold change [6]
POLB (UniProt P06746),0.023,-0.199,-0.062,0.028,-0.033,0.045,0.086,0.015,0,0.038,0.017,0.075,-0.003,0.011,0.018,-0.041,-0.015,-0.003,-0.024,-0.009
PRKDC (UniProt P78527),-0.06,-0.114,-0.002,0.033,-0.03,-0.022,-0.035,0.012,-0.003,,-0.032,0.155,-0.026,-0.088,0.298,0.132,-0.03,-0.038,-0.146,-0.074
PRC1 (UniProt O43663),0.002,-0.157,0.043,-0.012,0.012,0.031,0.255 (active),0.045,-0.032,0.049,-0.014,-0.007,-0.109,0.023,0.059,-0.003,0.017,0.004,-0.079,0.025
PIK3CD (UniProt O00329),-0.105,0.012,0.021,0.052,-0.047,,,-0.027,0.027,,-0.043,0.142,-0.037,0.035,0.477 (active),0.389,,0.03,-0.136,-0.016
PXMP4 (UniProt Q9Y6I8),0,-0.015,0.012,-0.028,0.736 (active),0.033,0.092,-0.039,-0.009,-0.039,-0.071,0.066,-0.29,-0.068,-0.112,-0.221,-0.034,0.238,-0.148,0.194
PPIC (UniProt P45877),-0.031,0.089,0.024,0.077,-0.052,,,0.004,,0.103,,-0.003,-0.131,-0.078,-0.095,-0.042,,0.086,-0.061,0.079
POM121C (UniProt A8CG34),-0.089,0.124,0.069,,,,,,-0.076,,0.164,0.19,,0.007,,0.051,,,0.135,-0.091
PPP2R5C isoform 2 (UniProt Q13362),-0.004,0.044,-0.028,-0.024,0.001,,,0.058,,-0.062,,0.151,0.234,-0.021,-0.064,0.026,,-0.043,0.103,-0.005
PHF14 (UniProt O94880),,0.01,,-0.012,0.02,-0.014,0.1,0.044,-0.069,-0.042,0.199,-0.049,,,0.024,,-0.117,,-0.013,
PYGO2 (UniProt Q9BRQ0),0.01,-0.019,0.032,,0.131,-0.031,-0.121,-0.011,,-0.026,,-0.038,0.067,0.014,-0.046,0.078,-0.076,0.032,-0.046,-0.022
PLXND1 (UniProt Q9Y4D7),,0.111,0.015,,-0.123,,,0.046,,0.313,,0.018,0.067,,-0.031,,,0.171,-0.461 (active),
"PPT2, A0A140T9Y1",,,,,,,,-0.144,,0.006,,,,,,,,,,
PRR4 (UniProt Q16378),-0.033,0.181,0.215,0.08,,-0.396,0.126,0.075,-0.011,0.026,0.047,,,0.291,,-0.34,0.412,,,0.252
PIAS2 (UniProt O75928),,-0.092,0.006,-0.348,-0.002,0.006,-0.041,-0.021,,-0.091,,,-0.045,,0.075,,0.048,-0.007,,
"PDIA4, A0A499FI48",0.336,,,,-0.003,,,,,,,,-0.063,1.32 (active),-0.101,-0.18,,-0.039,,-0.154
PRG4 (UniProt Q92954),-0.826 (active),0.103,,,0.204,,,-0.045,0.093,-0.076,-0.097,-0.408,-0.118,-1.36 (active),0.042,0.051,,0.201,-0.238,0.278
POLR2F (UniProt U3KPV3),,,,,-0.059,0.177,-0.182,,,,,,,,0.012,,0.109,,,
PFN1 (UniProt I3L3D5),0.045,-0.01,,,,0.157,0.058,0.028,-0.195,0.062,0.066,-0.062,,0.524 (active),,-0.15,-0.051,,-0.19,0.015
PFN3 (UniProt P60673),-0.182,,,-0.109,,0.125,-0.28,-0.047,0.154,0.075,-0.199,,-0.046,-0.458,,0.119,0.155,0.083,,0.193
PTMA isoform 2 (UniProt P06454),,,,,,,,,,,,-0.053,,,,,,,-0.02,
PHC1 (UniProt P78364),,,,0.005,0.184,0.059,-0.062,-0.017,,-0.101,,-0.025,0.063,,-0.025,,0.022,-0.254,0,
